Targets with a hit are over-represented here; the source holds about 7,900 in all. About 0.6% of all pairs of compound and target were hits.
Columns and labels:
Assay in all cases: log2 fold change, soluble protein after heating vs DMSO (PISA); higher = thermal stabilisation; K562 cells, 10 uM, 30 min; active = over 0.2 and 3.5 SD of the protein, either way, in both replicates (recomputed)
[1] = compound: NC(=O)Nc1cc(-c2cccc(F)c2)sc1C(=O)N[C@H]1CCCNC1
How it was run: (§1)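 K562 cells at 2×10^6 cells/mL were treated for 30 min with 10 μM compound, and aliquots were heated for 3 min over 48°C-58°C before pooling. Extraction used PBS with 0.5% NP-40 at 4°C, and soluble protein was the supernatant after 21,000xg for 90 min, measured by TMTpro 16plex LC-MS/MS with channel sums equalised. Thermal stability values, relative to control samples and from duplicates, are log2 fold changes.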

[2] = compound: NC(=O)c1cnc(N[C@@H]2CCCC[C@@H]2N)nc1Nc1cccc(-n2nccn2)c1
How it was run: as §1

[3] = compound: NC1(c2ccc(-c3nc4ccn5c(=O)[nH]nc5c4cc3-c3ccccc3)cc2)CCC1
How it was run: as §1

[4] = compound: NCC(=O)Nc1ccc(-n2nc(C(F)(F)F)cc2-c2ccc3c(ccc4ccccc43)c2)cc1
How it was run: as §1

entinostat = compound: Nc1ccccc1NC(=O)c1ccc(CNC(=O)OCc2cccnc2)cc1 [entinostat]
How it was run: as §1

vorinostat = compound: O=C(CCCCCCC(=O)Nc1ccccc1)NO [vorinostat]
How it was run: as §1

citarinostat = compound: O=C(CCCCCCNC(=O)c1cnc(N(c2ccccc2)c2ccccc2Cl)nc1)NO [citarinostat]
How it was run: as §1

silmitasertib = compound: O=C(O)c1ccc2c(c1)nc(Nc1cccc(Cl)c1)c1ccncc12 [silmitasertib]
How it was run: as §1

[5] = compound: O=C1NC(=O)C(c2cnc3ccccn23)=C1c1cn2c3c(cc(F)cc13)CN(C(=O)N1CCCCC1)CC2
How it was run: as §1

[6] = compound: c1cc(OCCN2CCCCC2)cc(-c2n[nH]c3ccc(-c4nnc[nH]4)cc23)c1
How it was run: as §1

entospletinib = compound: c1cn2cc(-c3ccc4cn[nH]c4c3)nc(Nc3ccc(N4CCOCC4)cc3)c2n1 [entospletinib]
How it was run: as §1

Measured: log2 fold change

PIP4K2A (UniProt P48426)
inactive: [1] -0.026 | [2] 0.013 | [3] -0.086 | [4] 0.113 | entinostat 0.026 | vorinostat -0.037 | citarinostat 0.004 | silmitasertib 0.259 | [5] 0.057 | [6] -0.057 | entospletinib -0.049

PARG (UniProt Q86W56)
Chain of UniProt Q86W56 (Q86W56 whole entry, looked up): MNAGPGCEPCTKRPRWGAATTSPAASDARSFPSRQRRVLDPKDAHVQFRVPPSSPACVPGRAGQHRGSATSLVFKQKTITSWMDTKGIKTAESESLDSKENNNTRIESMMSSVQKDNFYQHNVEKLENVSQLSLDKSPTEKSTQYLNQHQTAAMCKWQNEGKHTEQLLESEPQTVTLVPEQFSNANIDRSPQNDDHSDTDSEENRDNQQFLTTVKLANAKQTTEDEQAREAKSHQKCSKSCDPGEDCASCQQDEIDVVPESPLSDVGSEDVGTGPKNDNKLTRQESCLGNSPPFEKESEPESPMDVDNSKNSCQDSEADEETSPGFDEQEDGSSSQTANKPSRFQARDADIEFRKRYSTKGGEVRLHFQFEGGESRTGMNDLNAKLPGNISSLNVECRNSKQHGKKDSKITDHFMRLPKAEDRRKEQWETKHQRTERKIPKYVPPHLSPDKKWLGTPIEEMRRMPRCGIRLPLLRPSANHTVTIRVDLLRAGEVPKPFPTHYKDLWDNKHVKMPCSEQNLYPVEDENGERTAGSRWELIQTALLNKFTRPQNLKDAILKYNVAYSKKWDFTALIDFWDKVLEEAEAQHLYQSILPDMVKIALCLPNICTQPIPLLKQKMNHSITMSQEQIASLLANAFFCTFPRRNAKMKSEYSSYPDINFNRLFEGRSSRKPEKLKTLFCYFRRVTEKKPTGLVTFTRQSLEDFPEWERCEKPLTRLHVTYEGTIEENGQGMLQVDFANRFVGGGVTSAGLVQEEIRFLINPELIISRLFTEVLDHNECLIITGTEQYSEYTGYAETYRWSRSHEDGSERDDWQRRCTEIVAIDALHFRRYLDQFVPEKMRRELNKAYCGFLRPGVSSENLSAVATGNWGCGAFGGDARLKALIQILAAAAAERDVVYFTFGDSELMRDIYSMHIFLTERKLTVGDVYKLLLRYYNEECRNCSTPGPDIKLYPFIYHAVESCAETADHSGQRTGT
inactive: [1] 0.141 | [2] 0.001 | [3] -0.113 | [4] -0.013 | entinostat 0.12 | vorinostat 0.157 | citarinostat 0.067 | silmitasertib 0.048 | [5] 0.065 | [6] -0.091 | entospletinib -0.015

PPP6R1 (UniProt Q9UPN7)
inactive: [1] 0.023 | [2] -0.066 | [3] -0.09 | [4] 0.011 | entinostat -0.018 | vorinostat 0.023 | citarinostat 0.054 | silmitasertib 0.013 | [5] -0.055 | [6] -0.05 | entospletinib 0.033

PHKG2 (UniProt P15735)
Chain of UniProt P15735 (P15735 whole entry, looked up): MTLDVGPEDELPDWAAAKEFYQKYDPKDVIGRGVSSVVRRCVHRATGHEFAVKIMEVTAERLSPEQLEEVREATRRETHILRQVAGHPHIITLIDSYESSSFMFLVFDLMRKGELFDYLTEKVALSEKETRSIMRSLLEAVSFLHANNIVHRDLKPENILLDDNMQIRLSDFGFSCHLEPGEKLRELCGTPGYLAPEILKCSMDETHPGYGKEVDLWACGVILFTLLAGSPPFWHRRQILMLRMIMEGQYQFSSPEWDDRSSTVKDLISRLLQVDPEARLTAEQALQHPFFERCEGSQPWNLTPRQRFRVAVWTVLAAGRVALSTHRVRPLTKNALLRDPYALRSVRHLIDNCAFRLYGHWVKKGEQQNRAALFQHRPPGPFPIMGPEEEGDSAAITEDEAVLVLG
inactive: [2] 0.088 | [3] -0.064 | [4] -0.035 | entinostat -0.007 | vorinostat 0 | citarinostat 0.122 | silmitasertib 0.052 | [5] 0.023 | [6] -0.045
active: [1] 0.417 | entospletinib -0.279

PPP1R12A (UniProt O14974)
inactive: [2] -0.358 | [3] -0.137 | [4] -0.012 | entinostat 0.041 | vorinostat 0.017 | citarinostat 0.078 | silmitasertib 0.051 | [5] -0.01 | [6] -0.369 | entospletinib -0.045
active: [1] -0.428

PXK (UniProt Q7Z7A4)
Chain of UniProt Q7Z7A4 (Q7Z7A4 whole entry, looked up): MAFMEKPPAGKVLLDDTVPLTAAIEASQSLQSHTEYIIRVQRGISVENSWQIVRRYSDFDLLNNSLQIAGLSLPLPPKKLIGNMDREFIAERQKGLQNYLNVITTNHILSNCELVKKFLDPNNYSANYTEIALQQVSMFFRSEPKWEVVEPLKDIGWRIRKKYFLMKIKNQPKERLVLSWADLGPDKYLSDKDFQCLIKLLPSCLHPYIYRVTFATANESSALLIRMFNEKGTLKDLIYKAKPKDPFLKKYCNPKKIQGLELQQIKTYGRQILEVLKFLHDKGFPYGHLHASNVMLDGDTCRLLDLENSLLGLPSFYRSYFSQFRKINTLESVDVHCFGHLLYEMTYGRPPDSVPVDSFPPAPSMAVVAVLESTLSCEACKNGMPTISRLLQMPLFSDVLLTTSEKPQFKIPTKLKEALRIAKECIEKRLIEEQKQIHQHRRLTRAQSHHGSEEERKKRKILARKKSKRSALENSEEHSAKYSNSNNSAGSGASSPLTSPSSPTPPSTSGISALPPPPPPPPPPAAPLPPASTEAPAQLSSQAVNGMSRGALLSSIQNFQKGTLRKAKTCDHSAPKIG
active: [3] -0.279
inactive: [1] -0.057 | [2] -0.044 | [4] -0.073 | entinostat 0.014 | vorinostat 0.018 | citarinostat 0.021 | silmitasertib -0.002 | [5] -0.043 | [6] 0.008 | entospletinib 0.009

PCTP (UniProt Q9UKL6)
Chain of UniProt Q9UKL6 (Q9UKL6 whole entry, looked up): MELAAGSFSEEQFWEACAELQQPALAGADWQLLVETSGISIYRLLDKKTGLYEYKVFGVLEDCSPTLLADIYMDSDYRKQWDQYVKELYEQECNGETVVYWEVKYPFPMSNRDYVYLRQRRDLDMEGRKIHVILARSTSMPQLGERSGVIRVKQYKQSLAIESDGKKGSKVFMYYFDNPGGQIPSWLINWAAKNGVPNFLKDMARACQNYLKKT
inactive: [1] -0.078 | [2] -0.07 | [3] -0.023 | [4] -0.092 | entinostat 0.065 | vorinostat -0.051 | citarinostat 0.003 | silmitasertib 0.043 | [5] -0.061 | [6] 0.363 | entospletinib -0.072

PRPSAP2 (UniProt O60256)
inactive: [1] -0.146 | [2] 0.1 | [3] 0.019 | [4] 0.034 | entinostat -0.109 | vorinostat 0.003 | citarinostat -0.02 | silmitasertib 0.011 | [5] -0.052 | [6] -0.03 | entospletinib -0.008

POM121 (UniProt Q96HA1)
inactive: [1] -0.015 | [2] -0.199 | [4] -0.083 | entinostat 0.01 | vorinostat 0.055 | citarinostat 0.045 | [5] 0.05 | [6] -0.045 | entospletinib -0.051

PUF60 (UniProt Q9UHX1)
inactive: [1] -0.112 | [2] -0.029 | [3] -0.035 | [4] -0.132 | entinostat 0.049 | vorinostat 0.028 | citarinostat 0.079 | silmitasertib -0.098 | [5] -0.025 | [6] -0.092 | entospletinib -0.017

PRKD2 isoform 3 (UniProt Q9BZL6)
active: [1] -0.515
inactive: [2] -0.217 | [3] -0.074 | [4] 0 | entinostat 0.331 | vorinostat 0.186 | silmitasertib 0.047 | [5] -0.014

POLR2C (UniProt P19387)
inactive: [1] -0.046 | [2] -0.026 | [3] -0.131 | [4] -0.196 | entinostat -0.031 | citarinostat 0.017 | silmitasertib 0.118 | [5] -0.023 | [6] -0.195 | entospletinib 0.138

PRUNE1 (UniProt Q86TP1)
Chain of UniProt Q86TP1 (Q86TP1 whole entry, looked up): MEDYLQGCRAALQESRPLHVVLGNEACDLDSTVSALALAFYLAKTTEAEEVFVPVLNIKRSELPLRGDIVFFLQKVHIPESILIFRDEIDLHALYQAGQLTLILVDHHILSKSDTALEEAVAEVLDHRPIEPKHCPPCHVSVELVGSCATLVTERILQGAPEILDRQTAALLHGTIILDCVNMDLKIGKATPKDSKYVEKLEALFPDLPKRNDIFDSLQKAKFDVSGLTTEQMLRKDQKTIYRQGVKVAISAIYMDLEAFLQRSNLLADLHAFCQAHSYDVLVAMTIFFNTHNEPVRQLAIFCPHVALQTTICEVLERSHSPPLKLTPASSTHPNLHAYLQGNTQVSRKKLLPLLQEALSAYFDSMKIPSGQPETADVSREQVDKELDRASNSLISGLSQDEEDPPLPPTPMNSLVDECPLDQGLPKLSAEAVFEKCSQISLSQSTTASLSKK
inactive: [1] -0.004 | [2] -0.012 | [3] -0.179 | [4] 0.052 | entinostat 0.041 | vorinostat 0.04 | citarinostat 0.006 | silmitasertib 0.138 | [5] -0.107 | [6] 0.018 | entospletinib 0.029

PNN (UniProt Q9H307)
active: [6] -0.446
inactive: [1] -0.018 | [2] -0.24 | [3] 0.053 | entinostat 0.021 | vorinostat 0.045 | citarinostat -0.077 | silmitasertib -0.124 | [5] 0.106 | entospletinib 0.172

PIR (UniProt O00625)
Chain of UniProt O00625 (O00625 whole entry, looked up): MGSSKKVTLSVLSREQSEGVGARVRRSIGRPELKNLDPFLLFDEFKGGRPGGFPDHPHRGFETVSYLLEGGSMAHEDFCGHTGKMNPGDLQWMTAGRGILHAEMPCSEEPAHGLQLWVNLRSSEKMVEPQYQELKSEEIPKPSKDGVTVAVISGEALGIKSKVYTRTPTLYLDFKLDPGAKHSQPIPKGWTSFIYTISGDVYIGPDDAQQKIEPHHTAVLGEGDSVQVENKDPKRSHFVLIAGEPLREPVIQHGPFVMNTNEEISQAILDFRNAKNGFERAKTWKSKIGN
active: vorinostat -0.625 | [6] 0.253
inactive: [1] -0.047 | [2] -0.053 | [3] -0.195 | [4] -0.024 | entinostat -0.022 | citarinostat -0.014 | silmitasertib -0.038 | [5] -0.012 | entospletinib 0.028

PDIK1L (UniProt Q8N165)
Chain of UniProt Q8N165 (Q8N165 whole entry, looked up): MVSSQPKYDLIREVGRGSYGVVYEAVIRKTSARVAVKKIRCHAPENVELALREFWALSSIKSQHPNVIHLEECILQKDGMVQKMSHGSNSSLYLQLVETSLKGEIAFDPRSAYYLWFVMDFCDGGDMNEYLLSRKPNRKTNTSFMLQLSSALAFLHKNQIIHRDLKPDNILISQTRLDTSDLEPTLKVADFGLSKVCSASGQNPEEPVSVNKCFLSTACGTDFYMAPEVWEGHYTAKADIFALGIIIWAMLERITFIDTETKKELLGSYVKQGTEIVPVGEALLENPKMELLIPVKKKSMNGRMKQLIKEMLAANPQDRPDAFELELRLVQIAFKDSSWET
inactive: [2] -0.025 | [3] -0.075 | [4] -0.225 | entinostat -0.094 | citarinostat 0.016 | silmitasertib 0.035 | [5] 0.019 | [6] -0.162 | entospletinib 0.06
active: [1] 0.566

PRKACB isoform 2 (UniProt P22694)
inactive: [1] 0.078 | [2] -0.11 | [3] -0.173 | [4] -0.02 | entinostat 0.001 | vorinostat 0.04 | citarinostat 0.015 | silmitasertib -0.002 | [5] -0.119 | [6] -0.065 | entospletinib -0.019

PDE6D (UniProt O43924)
Chain of UniProt O43924 (O43924 whole entry, looked up): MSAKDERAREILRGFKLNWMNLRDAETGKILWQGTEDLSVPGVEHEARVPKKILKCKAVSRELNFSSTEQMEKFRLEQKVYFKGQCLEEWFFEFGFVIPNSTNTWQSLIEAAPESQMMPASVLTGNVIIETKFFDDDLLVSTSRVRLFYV
inactive: [1] 0.001 | [2] -0.113 | [3] 0.122 | [4] 0.025 | entinostat 0.125 | vorinostat -0.007 | silmitasertib 0.077 | [5] 0.009

PRPF38B (UniProt Q5VTL8)
inactive: [1] -0.199 | [2] -0.019 | [3] 0.017 | [4] -0.203 | entinostat 0.006 | vorinostat 0.033 | citarinostat 0.028 | silmitasertib -0.246 | [5] -0.006 | [6] -0.19 | entospletinib 0.032

PSMD6 (UniProt Q15008)
inactive: [1] -0.028 | [2] 0.037 | [3] -0.024 | [4] 0.082 | entinostat -0.045 | vorinostat -0.001 | citarinostat -0.017 | silmitasertib 0.011 | [5] 0.039 | [6] -0.063 | entospletinib 0.058

POLR3D (UniProt P05423)
Chain of UniProt P05423 (P05423 whole entry, looked up): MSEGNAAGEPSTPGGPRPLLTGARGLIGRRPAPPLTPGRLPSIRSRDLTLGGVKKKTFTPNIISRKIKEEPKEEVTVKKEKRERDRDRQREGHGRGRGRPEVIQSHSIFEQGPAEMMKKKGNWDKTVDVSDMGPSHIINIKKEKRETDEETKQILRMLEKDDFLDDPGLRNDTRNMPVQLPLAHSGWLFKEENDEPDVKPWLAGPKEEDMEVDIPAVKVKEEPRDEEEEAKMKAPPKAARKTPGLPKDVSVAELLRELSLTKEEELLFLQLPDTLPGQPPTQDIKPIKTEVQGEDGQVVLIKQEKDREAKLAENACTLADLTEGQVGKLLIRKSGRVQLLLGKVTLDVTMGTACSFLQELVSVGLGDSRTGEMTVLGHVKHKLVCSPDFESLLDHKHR
inactive: [1] -0.061 | [3] -0.115 | [4] -0.028 | entinostat 0.03 | vorinostat 0.158 | silmitasertib 0.078 | [5] 0.032
active: [2] 1.51

PDCD6IP (UniProt Q8WUM4)
inactive: [1] -0.055 | [2] -0.1 | [3] -0.186 | [4] -0.103 | entinostat 0.149 | vorinostat 0.186 | citarinostat 0.113 | silmitasertib 0.094 | [5] -0.009 | [6] 0 | entospletinib 0.023

PSMC6 (UniProt P62333)
Chain of UniProt P62333 (P62333 whole entry, looked up): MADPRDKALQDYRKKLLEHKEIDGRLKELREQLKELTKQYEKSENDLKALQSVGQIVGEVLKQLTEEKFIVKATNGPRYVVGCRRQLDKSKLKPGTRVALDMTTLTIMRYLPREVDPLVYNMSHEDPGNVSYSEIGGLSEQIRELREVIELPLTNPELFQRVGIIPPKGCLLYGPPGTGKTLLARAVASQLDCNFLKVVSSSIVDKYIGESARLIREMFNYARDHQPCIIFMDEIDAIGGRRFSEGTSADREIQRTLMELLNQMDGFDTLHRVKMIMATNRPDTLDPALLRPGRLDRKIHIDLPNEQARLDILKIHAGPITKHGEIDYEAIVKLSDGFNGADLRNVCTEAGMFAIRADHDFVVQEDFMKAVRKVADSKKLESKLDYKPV
inactive: [1] 0.007 | [2] 0.015 | [3] 0.069 | [4] 0.075 | entinostat -0.015 | vorinostat -0.005 | citarinostat -0.048 | silmitasertib -0.035 | [5] 0.072 | [6] -0.075 | entospletinib 0.01

QRICH1 (UniProt Q2TAL8)
Chain of UniProt Q2TAL8 (Q2TAL8 whole entry, looked up): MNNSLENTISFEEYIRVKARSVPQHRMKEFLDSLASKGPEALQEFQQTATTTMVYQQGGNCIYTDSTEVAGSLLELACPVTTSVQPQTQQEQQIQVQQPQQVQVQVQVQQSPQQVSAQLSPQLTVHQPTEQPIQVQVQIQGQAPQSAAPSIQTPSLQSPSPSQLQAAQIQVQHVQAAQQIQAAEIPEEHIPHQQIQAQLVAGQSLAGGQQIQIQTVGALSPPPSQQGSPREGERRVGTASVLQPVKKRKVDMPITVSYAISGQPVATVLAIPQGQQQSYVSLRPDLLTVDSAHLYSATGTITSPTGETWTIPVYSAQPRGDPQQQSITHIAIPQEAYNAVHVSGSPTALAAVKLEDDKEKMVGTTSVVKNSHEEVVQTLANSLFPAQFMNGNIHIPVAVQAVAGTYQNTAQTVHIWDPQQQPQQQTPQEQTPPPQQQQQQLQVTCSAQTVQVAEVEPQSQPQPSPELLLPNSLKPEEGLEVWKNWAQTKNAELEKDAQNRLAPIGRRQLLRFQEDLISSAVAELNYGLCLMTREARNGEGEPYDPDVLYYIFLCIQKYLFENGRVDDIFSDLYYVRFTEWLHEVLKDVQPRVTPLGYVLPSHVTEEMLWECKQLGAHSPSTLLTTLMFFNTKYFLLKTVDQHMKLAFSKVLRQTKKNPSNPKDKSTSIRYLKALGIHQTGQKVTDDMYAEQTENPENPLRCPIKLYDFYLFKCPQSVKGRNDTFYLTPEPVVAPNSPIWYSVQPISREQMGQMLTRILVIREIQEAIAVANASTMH
inactive: [1] -0.043 | [2] -0.119 | [3] -0.137 | [4] -0.093 | entinostat 0.168 | citarinostat 0.11 | silmitasertib 0.047 | [5] -0.276 | [6] 0.027 | entospletinib -0.054

PTK2B (UniProt Q14289)
inactive: [1] 0.076 | [2] 0.091 | [3] -0.13 | [4] -0.092 | entinostat 0.128 | vorinostat 0.011 | silmitasertib 0.054 | [5] 0.072

PJA2 (UniProt O43164)
inactive: [1] -0.006 | [2] -0.047 | [3] -0.049 | [4] 0.029 | entinostat 0.004 | vorinostat -0.001 | citarinostat -0.005 | silmitasertib 0.026 | [5] -0.059 | [6] -0.075 | entospletinib -0.009

POLA2 (UniProt Q14181)
inactive: [1] -0.102 | [2] -0.115 | [3] -0.129 | [4] -0.133 | entinostat -0.014 | vorinostat 0.072 | citarinostat 0.054 | silmitasertib 0.058 | [5] -0.054 | [6] -0.026 | entospletinib -0.047

From the supplement of paper PMC10849652
